# Rows were chosen to be rich in hits. Some 12% of all compounds tested hit in one or more screens of this group.
# Pf growth 48h – Primary qHTS for delayed death inhibitors of the malarial parasite plastid, 48 hour incubation | P. falciparum luciferase growth in erythrocytes, 48 h | Potency, µM (titrated, usually from 28.7 µM), for the others: at the highest dose activity change, negative = inhibition, actives largely listed as inhibitors | 310,000 tested, 5.9% active; note: % is set by controls: 0 for no effect and ±100 for the full control effect
#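 A one-generation exposure of luciferase-tagged malaria parasites in RPMI 1640/Albumax erythrocyte culture, 37 C and 5% CO2. Inhibition is inferred from decreased luminescence after adding detection reagent.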
# SARS PLpro yeast – qHTS of Yeast-based Assay for SARS-CoV PLP | S. cerevisiae expressing SARS-CoV PLpro, growth rescue | Potency, µM (series often up to 32.9 µM), for the others: at the top dose activity, positive = growth rescue, actives largely listed as activators | 330,000 tested, 0.19% active | AID 485353, 2010; calls by dose curve; note: 0% is about no effect; nearly all actives have a fitted effect of over 55% in size
# Sm TGR inh – qHTS Assay for the Inhibitors of Schistosoma Mansoni Peroxiredoxins | Schistosoma mansoni thioredoxin glutathione reductase (TGR), Q962Y6 | purified TGR, DTNB reduction, TNB absorbance 405 nm | Potency, µM (top dose mostly 114 µM), for the others: top-dose activity change, negative = inhibition, hits mostly inhibitors | 360,000 tested, 3% active; note: % is set by controls: 0 for no effect and ±100 for the full control effect; nearly all actives have a fitted effect of over 60% in size
#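 Kinetic colorimetric format: TGR-catalysed, NADPH-driven DTNB reduction monitored via TNB absorbance. Enzyme dispensed at 20 nM; compound exposure 15 min at room temperature before reaction start.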
# Pf growth 96h – Primary qHTS for delayed death inhibitors of the malarial parasite plastid, 96 hour incubation | 320,000 tested, 6.9% active | P. falciparum luciferase reporter growth, 96 h | Potency, µM (doses to about 28.7 µM), for inactives: top-dose activity change, negative = inhibition, hits mostly inhibitors; note: % is set by controls: 0 for no effect and ±100 for the full control effect
#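 Readout is luminescence from an integrated firefly luciferase in P. falciparum. Red cells, 2% hematocrit and 0.05% parasitemia final, were cultured with compound through two parasite generations (96 hours) at 37 C, 5% CO2.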
# * marks the source's active call; other numbers are inactive results; ? = inconclusive; nt = no result shown. Unless noted, calls come from the whole dose curve; as a rule, active = well fitted curve in the direction sought with a large enough effect; inconclusive = small, poorly fitted or top-dose-only effect, or another doubt; inactive = no such curve, though single readings can be large; an effect the other way counts as inactive or inconclusive. Potency is the fitted concentration of half-maximal effect.
SMILES,Pf growth 48h,SARS PLpro yeast,Sm TGR inh,Pf growth 96h
CCn1c(N2CCN(S(=O)(=O)c3ccccc3C(F)(F)F)CC2)nc2ccccc21,?,-3.9%,0.0%,?
CCOC(=O)c1cc(CC)sc1NC(=O)Cc1ccsc1,21.6%,-0.7%,2.5%,3.29µM*
O=C(CC1S/C(=N/N=C/c2c[nH]c3ccc(OCc4ccccc4)cc23)NC1=O)Nc1ccccc1 (stereo not drawn),18.0%,-18.0%,1.0%,11.7µM*
CNC(=S)N1CCC(Cc2ccccc2)CC1,?,3.2%,7.0%,1.9%
CCN1CCN(Cc2ccc(NC(=O)c3ccc(C)c(NC(=O)c4csc(-c5ccncc5)n4)c3)cc2C(F)(F)F)CC1,1.65µM*,4.5%,?,0.928µM*
O=C(CSc1nc(-c2ccccc2Cl)ns1)Nc1ccc2c(c1)OCO2,1.17µM*,-22.0%,-1.4%,?
CCCCn1c(N)c(N(CCOC)C(=O)c2ccc(S(=O)(=O)N3CCCCC3)cc2)c(=O)[nH]c1=O,-3.3%,0.2%,4.9%,-9.3%
Cc1ccccc1-c1nc(-c2ccc(NC(=O)c3cccs3)cc2)no1,?,0.5%,7.6%,23.4%
Cn1c(Cn2c(=O)sc3ccccc32)nnc1SCc1ccccc1F,nt,5.2%,0.3%,11.7µM*
Cc1c(/C=N\NC(=O)C2COc3ccccc3O2)c2ccccc2n1C (stereo not drawn),-12.9%,-32.1%,-13.5%,?
C#CCOCCOCCOCCNc1nc(N2CCN(C(=O)CCCCCCCCCCNC(=O)[C@H](CO)n3cc(CCCSC)nn3)CC2)nc(N2CCN(C(=O)CCCCCCCCCCNC(=O)[C@H](CCCCN)n3cc(CCO)nn3)CC2)n1,nt,0.9%,nt,nt
COc1ccccc1-c1oc2ccccc2c1C#CC1(N)CCCCC1,8.28µM*,-1.2%,0.7%,3.29µM*
COc1ccc(CCN(C)c2ccc(S(=O)(=O)N3CCCC3)cc2[N+](=O)[O-])cc1OC,?,-17.0%,-4.1%,0.0%
Cn1c2ccccc2c(=O)c2c(=O)n(-c3ccc(F)cc3)c(-c3cccs3)nc21,?,-0.8%,-7.7%,5.22µM*
Cc1nc([N+](=O)[O-])cn1CC(=O)Nc1ccc([N+](=O)[O-])cc1,-14.2%,14.1%,4.2%,?
CCOC(=O)N1CCN(c2c(NCCCN3CCCCCC3)c(=O)c2=O)CC1,nt,-2.2%,0.0%,10.4µM*
CCCOC1(NC(=O)c2ccccc2)C(C)=CC(=O)C=C1C,15.1%,-1.3%,22.4µM*,3.29µM*
CCn1c(-c2cccc(Cl)c2)n[nH]c1=S,-3.7%,-1.5%,-3.1%,nt
O=C(O)c1[nH]c2ccc(Cl)cc2c1CC(=O)N1CCN(C(=O)c2ccco2)CC1,3.7%,-0.3%,22.4µM*,21.1%
Cc1ccc(-c2nnn(C/C(N)=N/O)n2)cc1,?,0.2%,0.5%,?
Cc1ccc(-n2c(=O)c3c(c4cc(C)ccc4n3C)n(CC(=O)NCCC3=CCCCC3)c2=O)cc1,nt,nt,-2.2%,nt
CCC1Nc2ncnc(N3CCN(c4ccccc4)CC3)c2N(Cc2ccc(OC)cc2)C1=O (stereo not drawn),11.7µM*,5.8%,-25.9%,11.7µM*
O=C(Sc1ccccc1)c1cccc(Cn2cc(C(F)(F)F)ccc2=O)c1,5.9%,-0.1%,22.4µM*,1.0%
COc1ccccc1N1CCN(C(c2cc3ccc(C)cc3[nH]c2=O)c2nnnn2C2CCCC2)CC1 (stereo not drawn),1.85µM*,-16.3%,?,-18.7%
CCc1noc(C)c1C(=O)N1CCCSC1=Nc1ccccc1C(C)C,14.7µM*,2.4%,-7.3%,6.57µM*
SMILES,Pf growth 48h,SARS PLpro yeast,Sm TGR inh,Pf growth 96h
C=Cn1cc[n+](CC(=O)c2ccc(-c3ccccc3)cc2)c1,1.47µM*,-2.0%,-6.9%,?
Cc1ccc(SCC(=O)OCC(=O)N(C)C2CCS(=O)(=O)C2)cc1C (stereo not drawn),11.2%,7.9%,-0.3%,9.2%
O=C(C[n+]1ccccc1)c1ccc(-c2ccccc2)cc1,29.8%,-2.2%,0.7%,10.3%
O=C(CCc1cn(Cc2ccc(F)cc2)c2ccccc12)NCCc1ccc(Cl)cc1,nt,nt,7.9%,nt
Cc1nn2c(=O)cc(COC(=O)c3ccc(NC(=O)c4ccc(C(C)(C)C)cc4)cc3)nc2s1,nt,nt,-3.2%,nt
CCc1ccc(NC(=O)c2ccc(CN3CC(=O)N4CCCCC4C3=O)cc2)cc1 (stereo not drawn),nt,nt,-0.7%,nt
COC(=O)CNC(c1ccccc1)c1cc(Br)ccc1NS(=O)(=O)c1ccccc1 (stereo not drawn),14.7µM*,-21.0%,-1.7%,3.6%
C[n+]1ccccc1/C=C1\Sc2ccccc2N1CCO,?,-1.0%,0.6%,2.08µM*
COC(=O)C1=CN(Cc2ccc(F)cc2)C=C(C(=O)OC)C1c1cc(OC)c(OC)c(OC)c1,1.31µM*,2.0%,3.1%,-27.5%

# Screening data (PubChem BioAssay)
